Activity calls are given as the source filed them. The rule behind the calls is not given here.
Assay: C difficile toxins, biochemical counterscreen, UDPG substrate absence, confirmatory dose response (AID 720650)
Settings: series mostly up to 19.5 µM

Row | SMILES | AC50
1 | CC[C@H](C)[C@H]1CNC(=S)N1CC1CCN(CCCC2CCCC2)CC1 | inactive
2 | Cc1cc(C)cc(N=C2NC(=O)CS2)c1 | inactive
3 | Clc1ccc(-c2nc3ccc(Cl)cn3c2Cc2ccccc2)cc1 | inactive
4 | O=C(C[C@H]1CC[C@@H]2[C@H](COC[C@@H](O)CN2C(=O)Nc2ccc(Cl)c(Cl)c2)O1)NCc1ccncc1 | inactive
5 | COc1ccc(C(=O)Nc2c(-c3cccs3)c(=O)c3ccccc3n2C)cc1 | inactive
6 | CCCNC(=O)Nc1ccc2c(c1)C(=O)N(C)[C@@H]1CC[C@H](CC(=O)NC3CCC3)O[C@H]1CO2 | inactive
7 | Cc1cc(C)c(NS(=O)(=O)c2cccc3cccnc23)c(C)c1 | inactive
8 | COc1ccc(/C=C2\CCC(C3CCCC3)C2=O)cc1 (stereo unspecified) | inactive
9 | Cc1ccc(C(=O)COC(=O)c2cc(=O)[nH]c3ccccc23)cc1 | inactive
10 | CC(C)c1cc(CN2CCN(Cc3ccc(F)c(F)c3)C(CCO)C2)[nH]n1 (stereo unspecified) | inactive
11 | CN(c1ccc(O)cc1)c1nc(-c2cccnc2)cs1 | inactive
12 | Oc1ccc2ccc3[nH]cnc3c2c1 | 18.5 µM (active)
13 | CCn1c(SCC(=O)OC)nnc1-c1ccccc1 | inactive
14 | Cc1ccn(CCC(=O)NC2CC(C)(C)Cc3c2cnn3-c2ccccc2C)n1 (stereo unspecified) | inactive
15 | C=C1CCN(Cc2ccccc2)S(=O)(=O)c2ccccc21 | inactive
16 | O=S(=O)(NC1CCCCCCC1)c1ccc(F)cc1 | inactive
17 | CN1CC(=O)N/C1=N\C(=O)Nc1ccc(O)cc1 | inactive
18 | CC(C)CNC(=O)c1c(F)c(F)c(F)c(F)c1F | inactive
19 | CCN(CC)S(=O)(=O)c1cc(C(=O)Nc2cccnc2Cl)ccc1Cl | inactive
20 | Fc1ccc(-c2nc3ccc(Br)cn3c2Cc2ccccc2)cc1 | inactive
21 | Cc1ccc(-c2cc(C(=O)NNC(=O)c3csc(N4CCOCC4)n3)c3ccccc3n2)cc1 | inactive
